# Compound activity: PubChem, Center for Chemical Genomics, University of Michigan
# Dicer inh – inhibitors of Dicer pre-microRNA processing, primary screen, biochemical, cat-ELCCA, chemiluminescence. cat-ELCCA pre-miR-21 Dicer processing; stronger effect = higher value. z-score at 25 µM. 6% of 47,000 active. AID 1347074, 2019; in the data active = z-score above about 3, passing the limit was not always enough;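 also: plate controls were vehicle for no effect and no enzyme for full effect; higher signal means more uncleaved substrate so more Dicer inhibition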
# * hit, by the source's call. The sample as a whole holds a higher share of hits than the screen did.
SMILES,Dicer inh
O=C(O)CN(CCOCCOCCN(CC(=O)O)CC(=O)O)CC(=O)O,-3.2
O=C(O)c1cccc(N2C(=O)C3C4C=CC(CC4)C3C2=O)c1 (centres undefined),2
CNc1nc(N2CCc3ccccc32)ncc1F,0.78
O=C(c1cc2n(n1)C(C(F)(F)F)CC(c1ccc(Cl)cc1)N2)N1CCOCC1 (centres undefined),0.29
CC1CCc2c(sc(NC(=O)Cn3nc(C(F)(F)F)c4c3CCC4)c2C(N)=O)C1 (centres undefined),-0.32
Cn1c(-c2ccccc2)cnc1NCc1cc(Cl)ccc1O,1.5
O=C1CC(c2ccccc2)CC(O)=C1C=Nc1ccc(Cl)cc1 (centres undefined),3*
CC(C)OC(=O)Cn1cnc([N+](=O)[O-])n1,-0.76
CCOCCOc1nc2c(c(=O)n(C)c(=O)n2C)n1C(C)c1ccccc1 (centres undefined),-0.85
O=C(NNC(=O)c1sc2ccccc2c1Cl)NC(=O)c1ccccc1Cl,0.7
O=C1CC(CSc2ccccn2)=NN1,-2.1
CC(C)(C)n1nc(C2CC2)c(Br)c1NC(=O)c1ccccc1,0.38
CCCC1=C(C(=O)OCC)C(c2ccccc2)n2c(nc3ccccc32)N1 (centres undefined),-0.46
CSC(N)=Nc1ccc(Cl)c(Cl)c1,2.4
CC1CN(Cc2c(O)ccc3c(=O)c(Oc4ccc5ccccc5c4)c(C(F)(F)F)oc23)CC(C)O1 (centres undefined),1.2
Cc1c(NC(=O)CCC(=O)O)c(=O)n(-c2ccccc2)n1C,0.64
FC(F)(F)Oc1ccccc1NC(=S)N1CCc2c([nH]c3ccccc23)C1C(F)(F)F (centres undefined),-7
S=C(NN=C1CCCCC1)NC1C2CCC1CC2 (centres undefined),-0.49
C/C(Cc1ncn(-c2cc(C)on2)n1)=N\O,0.15
CC(C)N(C(=O)NCc1ccccc1)C(C)C,-1.7
O=C(c1ccc(F)cc1)N1N=C2c3ccccc3CCC2C1c1ccc(F)cc1 (centres undefined),-0.79
C/C(=N\Nc1nc2c(c(=O)n(C)c(=O)n2C)n1C)c1ccccc1,-4.1
Cc1cc(C)nc(SCC(=O)c2c(C)[nH]c3ccccc23)n1,2.9
CC(=O)NNc1cccc(C(F)(F)F)n1,0.03
N#CC1=C2N=C(N)c3ccccc3N2C2=C(C(=O)CCC2)C1c1ccc(Cl)cc1 (centres undefined),2
SMILES,Dicer inh
CCOC(=O)c1c(NC(=O)Nc2ccc(F)cc2)sc2c1CCN(C)C2,0.57
COc1ccc(CCN2C(=O)C(C)SC2c2cccnc2)cc1 (centres undefined),4.2*
CCOC(=O)C1C(=O)C=C(/C=C/c2cccs2)CC1c1ccccc1 (centres undefined),2.1
Cc1nc(-c2ccccc2)nc(SCc2ccc(Cl)cc2Cl)c1C#N,1.3
CCN(CC)C(=O)CSc1nnc(-c2ccc(Br)cc2)o1,2.6
CCOC(=O)C1=C(C)N(c2ccccc2)C(=O)C1,2
CCCCCOC(=O)C1=C(C)NC2=C(C(=O)CCC2)C1c1cc(Br)c(O)c(OCC)c1 (centres undefined),2.7
CCOC(=O)c1cc(C)nc(N2CCCCC2)c1C#N,0.2
CCOC(=O)c1c(N=Cc2ccccc2[N+](=O)[O-])n[nH]c1C,3.7*
CC1(C)Cc2c(c(N3CCOCC3)nc3sc(C(=O)c4ccccc4)c(N)c23)CO1,3.2*
Cn1cc(Cl)c(/C=C(\C#N)S(=O)(=O)C(C)(C)C)n1,4.2*
Cc1onc(-c2ccccc2)c1N1C(=O)CCN(C(C)C)C1=O,2
Cn1c(-c2ccc(Br)cc2)cnc1NCc1cccc(F)c1,2.5
Nc1nnc(COc2ccccc2)s1,-0.1
O=C(Nc1c(F)cccc1F)C(F)(F)F,-0.18
O=C1CSC(=O)N1C(c1ccccc1)(c1ccccc1)c1ccccc1,4.5*
CNC(=O)NNC(=O)c1ccc(Cl)cc1,0.28
CSC(=NC#N)S/C=C/C(=O)c1cccc(Br)c1,-2.2
C=CCc1cccc(CNc2nc3ccccc3n2CC)c1O,6.9*
Cc1cc2nc(Nc3nc4ccccc4c(=O)[nH]3)nc(C)c2cc1C,-1.1
Cc1nc2cc(NCc3ccncc3)ccc2n1C,0.06
CC(C)c1ccc(NC(=O)Cn2c(=O)oc3cccnc32)cc1,-0.57
CCOc1ccc(C2C3=C(CC(C)(C)CC3=O)OC3=C2C(=O)CC(C)(C)C3)cc1,0.37
CC1CC(=O)N(c2ccc(F)cc2F)C(=O)C1,0.35
CCOc1ccc2c(c1)C(=O)c1cc(OCC)ccc1-2,6.4
SMILES,Dicer inh
CN(C)C(=S)SCC(=O)c1ccc(Cl)cc1,4.9*
CCCCCOC(=O)Cn1c(=O)oc2ccc(C)cc21,1
CC(C)Sc1sc(C(=O)O)c(-c2ccc(Cl)cc2)c1C#N,4.1*
COc1ccccc1N1CCN(S(=O)(=O)c2ccc3[nH]c(=O)[nH]c3c2)CC1,3*
CC[n+]1c(C)sc2cc(NC(C)=O)ccc21,-0.11
O=C(Cn1nnc2sc3c(c2c1=O)CCCC3)Nc1ccccc1,0.74
